Experimental data: PubChem BioAssay AID651820 (National Center for Advancing Translational Sciences (NCATS), 2012)
Hit rate of the full screen: of about 340,000 compounds, about 12,000 (3.5%) were called active. Another 18% or so got no clear call; they are omitted. What follows is part of a selection rich in actives, with near analogues and random picks from the rest. Some structures have more than one record in an assay (separate samples or runs), and their calls can disagree. A number with no mark means an inactive call. Calls come from the whole dose curve; as a rule, active = well fitted inhibition curve with a large enough effect; inconclusive = small, poorly fitted or top-dose-only effect, or another doubt; inactive = no such curve, though single readings can be large or run the other way.

Assay: qHTS Assay for Inhibitors of Hepatitis C Virus (HCV)
Conditions: Huh7.5.1 HCVcc-Cre infection, luciferase reporter, 44 h; series mostly up to 41.8 µM; activity change, negative = inhibition: at the top concentration
Procedure, shortened: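 Cells (1,000/well) were plated 4 h before compound, then infected with HCVcc-Cre virus (~0.5 moi). After 44 h further culture, infection was read as luciferase luminescence following a 15 min substrate incubation at room temperature.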
% is set by controls: 0 for no effect and ±100 for the full control effect; potency is the fitted concentration of half-maximal effect.

Compound	activity change, negative = inhibition	Potency
Cc1cc(C)c(S(=O)(=O)n2cc(C(C)C(N)C(=O)O)c3ccccc32)c(C)c1 (centres undefined)	20.4%	–
N#Cc1ccc(C(=O)Nc2nc(-c3cccs3)c(C(=O)C(F)(F)F)s2)cc1	–	11.2 µM (active)
COc1ccc(CCNC(=O)COC(=O)c2ncc(Cl)c(Cl)c2Cl)cc1OC	5.04%	–
Cc1ccsc1C(=O)OCC(=O)NCCc1ccccc1	-13.2%	–
CCC(=O)NCc1cc(-c2nn(C)c(=O)c3ccccc23)ccc1OC	-2.55%	–
CCCCOc1ccc(CON(C(C)=O)C(C)=O)cc1Cl	-1.6%	–
O=C(NCCN1C(=O)S/C(=C\c2cccnc2)C1=O)c1cccc(OC(F)F)c1	1.89%	–
Cc1ccc(Cl)c(OCC(=O)N(C)CC(=O)Nc2ccc(N3CCOCC3)cc2)c1	-13.6%	–
Cc1ccc(C)c(C(=O)COC(=O)Cn2[nH]c(=O)c3ccccc3c2=O)c1	6.08%	–
O=C(CCCO)N/N=C/c1cc(Br)ccc1O	12.6%	–
COc1cccc(-c2nc(CS(=O)CC(=O)NCc3ccc(F)cc3)c(C)o2)c1 (centres undefined)	-6.07%	–
CCN(CC)S(=O)(=O)c1ccc(N2CCOCC2)c(NC(=O)c2ccc(=O)n(C)n2)c1	2.92%	–
O=C(NCCc1ccccc1)c1cccc(NC(=O)c2ccccc2)c1	-4.33%	–
COC(=O)c1cc(C(=O)CSc2nc(C)cc(C)n2)ccc1O	8.38%	–
c1ccc2cc(CCCc3cc4ccccc4cn3)ncc2c1	-5.19%	–
CCOc1ccc(C(CC(=O)O)NC(=O)C23CC4CC(CC(C4)C2)C3)cc1OC (centres undefined)	12%	–
COc1cc2c(cc1OC)C(c1ccc(C)o1)CC(=O)N2 (centres undefined)	-1.02%	–
CCN1C(=O)[C@@H]2[C@@H](c3ccc(-c4cccc(Cl)c4)cc3)N3CCC[C@@]3(C(=O)OC)[C@@H]2C1=O	-20.2%	–
O=C(NCCCO)c1cc2c([nH]c3ccccc32)c(-c2ccc(F)cc2)n1	–	14.1 µM (active)
CC(Oc1ccc(Br)cc1)C(=O)NC1CCCCCC1 (centres undefined)	-2.46%	–
CC(CN1CCCCC1)OC(=O)c1ccccc1Cl (centres undefined)	5.79%	–
CC(=O)NC(C)c1nc2ccccc2n1Cc1ccccc1F (centres undefined)	2.57%	–
Brc1ccc2nc(N3CCCC3)sc2c1	–	11.2 µM (active)

Compound	activity change, negative = inhibition	Potency
CCOC(=O)c1c(NC(=S)NC(=O)c2ccco2)sc2c1CCCC2	-9.06%	–
CC(Oc1ccc2c(-c3ccccc3)cc(=O)oc2c1)C(=O)NC(Cc1c[nH]c2ccccc12)C(=O)O (centres undefined)	-1.82%	–
CCn1c(/C=N/NC(=O)c2ccc(OC)cc2)nc2ccccc21	–	17.8 µM (active)
NC(=O)C1CCN(C(=O)c2cc(S(=O)(=O)N3CCN(c4ccccc4)CC3)ccc2Cl)CC1	-5.21%	–
Brc1ccccc1/C=N/Nc1nc2ccccc2o1	-26.3%	–
Cc1nn2c(NCCN(C)C)c3c(nc2c1-c1ccccc1)CCC3	–	12.6 µM (active)
Cc1cc(NC(=O)c2cc3ccccc3o2)no1	0.981%	–
COCCn1c(SCc2nc3cc(OC)c(OC)cc3c(=O)[nH]2)nnc1-c1ccncc1	21.9%	–
CCOc1ccc(CC(=O)Nc2ccc(S(=O)(=O)Nc3cc(C)on3)cc2)cc1OCC	-0.179%	–
Cc1ccc(-c2csc(NC(=O)C3=COCCO3)n2)cc1C	–	7.94 µM (active)
Cc1cc(C)c(S(=O)(=O)NCC(c2ccc3c(c2)OCO3)N2CCOCC2)c(C)c1 (centres undefined)	13.2%	–
O=C(COC(=O)c1cccnc1Cl)NC(=O)NC1CCCCC1	7.18%	–
Oc1ccc(CN2CCN(c3ncccn3)CC2)cc1	7.41%	–
CC(=O)N1c2ccc(S(=O)(=O)N3CCCC(C(=O)Nc4cccc(Cl)c4)C3)cc2CC1C (centres undefined)	–	5.62 µM (active)
C#CCNc1ccc(C(=O)OCC)cc1	20.7%	–
N#Cc1ccc(C(=O)OCC(=O)NC(=O)NC2CCCCC2)cc1	13.3%	–
COc1ccccc1CNC(=O)CCCN1C(=O)NC2(CCCC2)C1=O	3.98%	–
O=c1ccc2c(-c3ccccc3S(=O)(=O)O)c3ccc(O)c(O)c3oc-2c1O	-10.9%	–
CC(C)(C)NS(=O)(=O)NC(=O)C1=C(N2CCCC2)COC1=O	0.465%	–
CCOc1ccc(C(=O)Nc2cc(OC)ccc2OC)cc1	–	8.91 µM (active)
CCOCCCNc1nc(-c2ccccc2)nc2ccccc12	-23.1%	–
CC(C)(C)OC(=O)CNC(=O)c1[nH]cnc1C(=O)N[C@@H](CCCCN)C(=O)OC(C)(C)C	21.6%	–
NC(=O)C1CCN(C(=O)COc2cccc3cccnc23)CC1	19.5%	–

Compound	activity change, negative = inhibition	Potency
Oc1c(Cl)cc(Cl)c(Cl)c1Cc1c(O)c(Cl)cc(Cl)c1Cl	-0.125% [at 8.37 µM]	8.91 µM (active)
O=C(Nc1nc2ccc([N+](=O)[O-])cc2s1)c1ccncc1	-3.8%	–
O=C(c1ccc(Cl)c(S(=O)(=O)N2CCCCC2)c1)N1CCCCCC1	-27.9%	–
CCOC(=O)c1c(NC(=S)Nc2ccccc2C)sc2c1CCC2	-26.7%	–
CN1C(C(=O)NCc2ccco2)CC2Cn3c(nc4ccccc43)C21 (centres undefined)	10.9%	–
Cc1cc(C(=O)N/N=C/c2cc([N+](=O)[O-])cc(C)c2O)n[nH]1	0.137%	–
CCOC(=O)c1ccccc1NC(=O)CSc1nc2c(sc(=S)n2CC)c(=O)[nH]1	18.2%	–
COc1ccccc1/C=N/Nc1nc(C)c(C(C)=O)s1	10.5%	–
CC(Sc1ccccc1F)C(=O)Nc1cccc(S(=O)(=O)N2CCOCC2)c1 (centres undefined)	-2.13%	–
CC(=O)c1c(C)[nH]c(C(=O)OCC(=O)Nc2sc3c(c2C#N)CCCC3)c1C	–	12.6 µM (active)
CCCCNC(=O)C(C)N(CCN(C)C)C(=O)CCCCCN1C(=O)NC(c2ccc(Cl)cc2)C(C(=O)OCc2ccccc2)=C1C (centres undefined)	–	11.2 µM (active)
COc1ccc(C(=O)C(C)OC(=O)c2cccc(S(=O)(=O)Nc3c(C)n(C)n(-c4ccccc4)c3=O)c2)cc1 (centres undefined)	16.1%	–
O=C(NCC1CCCCC1)NCC1CCCCC1	21.3%	–
COc1ccccc1/C=C/C(=O)NC(=S)N1CCOCC1	0.814%	–
CCCN=C1N(C)C[C@@H]2[C@@H]3C(=O)N(Cc4ccccc4)C(=O)[C@@H]3[C@](C)(C(=O)OC)N12	12% [at 8.37 µM]	–
O=C(/C=C/c1ccco1)Nc1ccc(Oc2ccccc2)cc1	–	14.1 µM (active)
CON(C)S(=O)(=O)c1ccc2c(c1)NC(=O)C1CCCN21 (centres undefined)	–	8.91 µM (active)
COc1ccc(S(=O)(=O)N2CCOCC2)cc1NC(=O)COc1ccccc1	-5.17%	–
O=C(NNC(=O)c1ccc(-c2ccccc2)cc1)Nc1ccccc1	8.01%	–
CCC(C)c1ccc(NC(=O)COC(=O)C2CCCC2)cc1 (centres undefined)	24.4%	–
O=[N+]([O-])c1cc2ccccc2nc1-c1ccccc1	-18.8%	–
CCC1([N+](=O)[O-])COC(c2ccc(C(C)C)cc2)OC1 (centres undefined)	-0.561%	–
CCCCNC1(C#N)CCN(Cc2ccccc2)CC1	12.6%	–

Compound	activity change, negative = inhibition	Potency
O=C(N=C1SC2CS(=O)(=O)CC2N1c1ccccc1)c1ccccc1 (centres undefined)	4.87%	–
Cc1ccc(CSc2nc3[nH]ncc3c(=O)[nH]2)cc1	-3.65%	–
COc1ccccc1N(CC(=O)Nc1ccc(C)cc1Cl)S(=O)(=O)c1cccs1	-23.6%	–
COc1cccc2sc(N(CCCN(C)C)C(=O)C(c3ccccc3)c3ccccc3)nc12	–	12.6 µM (active)
CS(=O)(=O)N(CC(O)Cn1c2ccccc2c2ccccc21)c1cccc2ccccc12 (centres undefined)	–	11.2 µM (active)
COc1ccc(/C=N/Nc2nc3ccccc3o2)cc1OC	-3.83%	–
CCN(C(=O)CSc1nnc(-c2ccc(OC(F)F)cc2)n1N)C1CCS(=O)(=O)C1 (centres undefined)	24.5%	–
COc1ccc(S(=O)(=O)N2CCN(CC(=O)NCC3(N4CCOCC4)CCCCC3)CC2)cc1	17.9%	–
O=C(/C=C/c1ccccc1[N+](=O)[O-])NCC1CCCO1 (centres undefined)	11.4%	–
COc1cccc(/C=N\NC(=O)C2=NNC(=O)C2C)c1O (centres undefined)	15.1%	–
O=C(CSc1nc2ccccc2c(=O)n1-c1ccccc1F)N1CCOCC1	9.53%	–
COC(=O)c1ccc(NCC(=O)c2ccccc2)cc1	-4.54%	–
O=C(c1cnccn1)N1CCN(S(=O)(=O)c2cccc(Cl)c2)CC1	5.65%	–
COC(=O)c1ccc(CNC(=O)Cn2cc(C)c(=O)[nH]c2=O)cc1	9.79%	–
CCC(O)CNc1nc(-n2nc(C)cc2C)nc2sc3c(c12)CC(C)(C)OC3 (centres undefined)	-11%	–
Cc1cc(Nc2ccccc2)n(CCC#N)n1	4.32%	–
CC[C@]12c3[nH]c4ccc(Cl)cc4c3CCN1C(=O)[C@@H](CC(=O)NCCN1CCOCC1)C[C@@H]2C(=O)N1CCN(C(=O)C2CC2)CC1	17.4%	–
CCCN(C(=O)c1nc2nccc(C)n2n1)c1c(N)n(Cc2ccccc2)c(=O)[nH]c1=O	-3.26%	–
CCOC(=O)C1CCN(C(=O)CSc2cc(=O)n(C)c3ccccc23)CC1	9.61%	–
CCC(C)(C)n1nnnc1C(c1ccccc1OC)N1CCSCC1 (centres undefined)	2.53%	–
O=C1/C(=C/c2ccc(F)cc2)SC(=S)N1CCCC(=O)N1CCCCC1CCO (centres undefined)	–	11.2 µM (active)
O=C(O)C(CCc1ccccn1)c1ccccc1 (centres undefined)	2.66%	–
O=C1C=C(c2cccc(Cl)c2)C[C@@H](c2ccc(F)cc2)C1	-5.95%	–

Compound	activity change, negative = inhibition	Potency
Cc1cccc(NC(=O)Nc2cccc(Oc3c(F)c(F)c(F)c(F)c3F)c2)c1	–	11.2 µM (active)
COc1cc(/C=C/C(=O)Nc2ccc(OC)c(S(=O)(=O)N3CCOCC3)c2)ccc1OCC#N	–	7.08 µM (active)
COc1cc(OC)cc(C(=O)NCC(=O)OCC(=O)NC(C)CCc2ccccc2)c1 (centres undefined)	4.6%	–
Nc1nonc1-n1nnc(C(=O)N/N=C/c2ccccc2O)c1CN1CCCC1	-7.74%	–
COc1cc(C(=O)NCc2nnc(SCC(=O)c3ccc(Cl)cc3)o2)cc(OC)c1OC	-20.9%	–
CC(OC(=O)CCCOc1ccccc1)C(=O)Nc1ccc(Cl)cn1 (centres undefined)	18.5%	–
COc1ccc(NC(=O)Nc2ccc3c(c2)C(=O)N([C@H](C)CO)C[C@H](C)[C@@H](CN(C)C(=O)Nc2ccc4c(c2)OCO4)O3)cc1	-11.7%	–
CCOc1ccccc1OCC(=O)Nc1ccccc1C(=O)NC1CC1	10.1%	–
O=Cc1cn(Cc2ccccc2)nc1-c1cccnc1	5.66%	–
COc1ccc(S(=O)(=O)N2CCN(CC(=O)N3CCOCC3)CC2)cc1OC	1.25%	–
CCc1ccccc1NC(=O)CN(C)C(=O)c1cc(C2CC2)nn1-c1ccccc1	-18.9%	–
CC(C)(C)n1ncc2c(=O)n(Cc3ccc(Cl)cc3)cnc21	–	11.2 µM (active)
CCOc1ccc(CCNC(=O)COC(=O)C2CCN(S(=O)(=O)c3ccccc3)CC2)cc1OCC	-13.1%	–
O=[N+]([O-])c1ccc(C=NN=Cc2ccc([N+](=O)[O-])cc2)cc1	3%	–
COc1ccccc1CNC(=O)COC(=O)c1cccs1	4.7%	–
Cc1ccc2c(O)c(Cc3ccccc3)c(=O)[nH]c2n1	7%	–
COc1ccccc1OCCCCCCN1CCN(C)CC1	-18.9%	–
COc1ccc(CNC(=O)COC(=O)C2=Cc3ccccc3OC2)cc1	5.91%	–
N#CCC(=O)Nc1ccc(C(=O)OCC(=O)Nc2sc3c(c2C#N)CCCC3)cc1	-2.61%	–
COc1ccc(-n2nc(C(=O)NCC(=O)N3CCC(C(N)=O)CC3)c3ccccc3c2=O)cc1OC	12.3%	–
COc1ccc2nc(Nc3nc4ccc(NC(C)=O)cc4s3)sc2c1	–	12.6 µM (active)
